# Measurements reported in the supplement of paper PMC3545927.
# This is one part of the list. How many sequences the whole screen found active is unknown.
# B1: HC2491 (peptide)
# chain: CASDPCSAHLAGNASASA
# B2: HC2467 (peptide)
# chain: CAFTPCSAHLAGNASASA
# B3: HC1894 (peptide)
# chain: CATTPCSKSWAGNASASA
# B4: HC230 (peptide)
# chain: CALVGAPLGGAGNASASA
# B5: FS-1180 (peptide)
# chain: CAWLIRRRRSAGNASASA
# B6: FS-528 (peptide)
# chain: CAFYNRRRRSAGNASASA
# B7: FS-3212 (peptide)
# chain: CARSTRDVQAAGNASASA
# B8: FS-1503 (peptide)
# chain: CAWWRRRRRSAGNASASA
# B9: HC2329 (peptide)
# chain: CAEYPCHRPSAGNASASA
# B10: FS-982 (peptide)
# chain: CADLARHYKSAGNASASA
# B11: HC1168 (peptide)
# chain: CAYKGVWRVDAGNASASA
# B12: HC946 (peptide)
# chain: CAHFLSQTKQAGNASASA
# B13: HC2569 (peptide)
# chain: CASTPCSAHYAGNASASA
# B14: FS-1100 (peptide)
# chain: CATTRVRRRSAGNASASA
# B15: HC608 (peptide)
# chain: CAVFGPLWILAGNASASA
# B16: FS-2782 (peptide)
# chain: CARRPRQKEAAGNASASA
# B17: FS-2833 (peptide)
# chain: CARTPRSSSAAGNASASA
# B18: FS-2179 (peptide)
# chain: CARRPRRVIAAGNASASA
# B19: FS-1921 (peptide)
# chain: CARRPRRVEAAGNASASA
# B20: HC169 (peptide)
# chain: CARRPQDVKFAGNASASA
# B21: FS-1837 (peptide)
# chain: CARRPRHLSAAGNASASA
# B22: FS-1781 (peptide)
# chain: CARRLRDQEAAGNASASA
# B23: FS-2467 (peptide)
# chain: CARTPREVEAAGNASASA
# B24: HC880 (peptide)
# chain: CAALMTGYTGAGNASASA
# B25: HC2127 (peptide)
# chain: CAEFVVCCSMAGNASASA
# B26: HC2521 (peptide)
# chain: CASTNCSAHLAGNASASA
# B27: HC1352 (peptide)
# chain: CAESYSSMPPAGNASASA
# B28: HC2106 (peptide)
# chain: CAMDVVCCSMAGNASASA
# B29: HC639 (peptide)
# chain: CARDWAHNGLAGNASASA
# B30: FS-2017 (peptide)
# chain: CARGKRRREKAGNASASA
# B31: FS-2016 (peptide)
# chain: CARGKRQATAAGNASASA
# B32: WN1 (peptide)
# chain: CAQRKRGGTAAGNASASA
# B33: FS-2019 (peptide)
# chain: CARGKRYSYKAGNASASA
# B34: FS-2015 (peptide)
# chain: CARGKRHATKAGNASASA
# B35: HC485 (peptide)
# chain: CAGERCDLEDAGNASASA
# B36: HC1465 (peptide)
# chain: CASSYGFQYSAGNASASA
# B37: HC1926 (peptide)
# chain: CATTPCSGSMAGNASASA
# B38: HC1588 (peptide)
# chain: CAARDQLEQAAGNASASA
# B39: FS-1358 (peptide)
# chain: CALKHRVKKSAGNASASA
# B40: FS-736 (peptide)
# chain: CAVPPRRKKSAGNASASA
# B41: FS-802 (peptide)
# chain: CAIFSRVKKSAGNASASA
# B42: HC804 (peptide)
# chain: CATGSPITYSAGNASASA
# B43: FS-1485 (peptide)
# chain: CASFDRKKKSAGNASASA
# B44: FS-39 (peptide)
# chain: CAKGSRRKKSAGNASASA
# B45: FS-1343 (peptide)
# chain: CAIFSRCARSAGNASASA
# B46: FS-1376 (peptide)
# chain: CAMIHRFWKSAGNASASA
# B47: FS-831 (peptide)
# chain: CANAHRDKKSAGNASASA
# Biological target: furin, P09958
# Sequence (P09958 whole entry): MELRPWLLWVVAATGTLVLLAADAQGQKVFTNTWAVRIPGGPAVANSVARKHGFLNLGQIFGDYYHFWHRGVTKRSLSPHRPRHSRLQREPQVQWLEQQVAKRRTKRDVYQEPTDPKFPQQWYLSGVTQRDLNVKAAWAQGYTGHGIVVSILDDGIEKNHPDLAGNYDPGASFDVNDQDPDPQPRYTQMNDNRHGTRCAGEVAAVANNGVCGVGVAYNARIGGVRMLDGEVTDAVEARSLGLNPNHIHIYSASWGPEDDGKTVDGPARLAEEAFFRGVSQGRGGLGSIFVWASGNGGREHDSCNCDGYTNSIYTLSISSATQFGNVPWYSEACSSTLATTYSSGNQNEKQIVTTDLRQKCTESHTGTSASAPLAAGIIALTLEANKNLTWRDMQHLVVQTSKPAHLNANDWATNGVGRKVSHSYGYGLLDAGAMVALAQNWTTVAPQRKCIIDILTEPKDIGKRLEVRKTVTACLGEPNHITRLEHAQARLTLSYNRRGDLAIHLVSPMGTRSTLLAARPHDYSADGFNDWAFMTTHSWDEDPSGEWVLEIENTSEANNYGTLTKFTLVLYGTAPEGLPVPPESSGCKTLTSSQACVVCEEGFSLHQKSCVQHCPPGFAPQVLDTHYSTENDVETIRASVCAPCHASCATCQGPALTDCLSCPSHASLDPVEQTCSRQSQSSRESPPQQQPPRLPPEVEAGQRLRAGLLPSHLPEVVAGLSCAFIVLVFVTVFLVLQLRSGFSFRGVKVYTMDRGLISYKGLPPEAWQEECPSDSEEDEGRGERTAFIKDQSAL
# Assay: furin cleavage Z-score vs untreated control; higher = more cleavage, active = 3.5 or more, inactive = 1 or less, 8 variable residues between constant flanks
# Procedure, shortened: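 The cleavage Z-score was derived for purified furin acting on 8-mer peptides held on magnetic beads and fused to a cDNA oligonucleotide. Digests lasted 7.5, 15 or 30 min at 1:10 enzyme:substrate in 50 mM HEPES pH 7.5 with CaCl2 and NaCl. Sequencing counts of released DNA, log-transformed against furin-free reactions, were lowess-adjusted and scaled by median absolute deviation.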
Sequence,furin cleavage Z-score (7.5 min),furin cleavage Z-score (15 min),furin cleavage Z-score (30 min)
B1,-0.0824 (inactive),0.0077 (inactive),0.561 (inactive)
B2,-2.12 (inactive),-1.48 (inactive),-1.08 (inactive)
B3,0.86 (inactive),-0.828 (inactive),1.43
B4,0.473 (inactive),0.0326 (inactive),-0.438 (inactive)
B5,13.7 (active),13.5 (active),11.2 (active)
B6,10.4 (active),10.5 (active),8.75 (active)
B7,6.84 (active),7.38 (active),6.15 (active)
B8,12.2 (active),12.2 (active),8.61 (active)
B9,-1.31 (inactive),-1.61 (inactive),0.059 (inactive)
B10,1.07,-0.538 (inactive),-1.88 (inactive)
B11,-0.715 (inactive),-0.703 (inactive),0.326 (inactive)
B12,-1.62 (inactive),-0.0771 (inactive),0.398 (inactive)
B13,-0.833 (inactive),0.198 (inactive),0.946 (inactive)
B14,8.61 (active),10.7 (active),6.67 (active)
B15,-0.487 (inactive),-1.14 (inactive),-0.989 (inactive)
B16,0.0199 (inactive),-1.9 (inactive),-0.838 (inactive)
B17,0.99 (inactive),-0.243 (inactive),2.32
B18,-0.112 (inactive),2.08,3.81 (active)
B19,1.67,1.82,3.69 (active)
B20,-0.409 (inactive),-1.01 (inactive),-0.285 (inactive)
B21,5.27 (active),4.94 (active),5.51 (active)
B22,0.143 (inactive),-1.21 (inactive),-0.196 (inactive)
B23,1.78,1.61,4.16 (active)
B24,-1.03 (inactive),-2.97 (inactive),-0.313 (inactive)

Sequence,furin cleavage Z-score (7.5 min),furin cleavage Z-score (15 min),furin cleavage Z-score (30 min)
B25,-1.01 (inactive),0.711 (inactive),-0.748 (inactive)
B26,1.3,-0.319 (inactive),0.484 (inactive)
B27,0.813 (inactive),-0.573 (inactive),-0.906 (inactive)
B28,-0.103 (inactive),-0.752 (inactive),-0.482 (inactive)
B29,0.358 (inactive),-0.707 (inactive),0.626 (inactive)
B30,-0.00549 (inactive),-0.584 (inactive),-1.52 (inactive)
B31,7.14 (active),9.61 (active),6.1 (active)
B32,-1.04 (inactive),0.079 (inactive),-0.249 (inactive)
B33,0.222 (inactive),0.712 (inactive),1.19
B34,7.59 (active),7.53 (active),7.79 (active)
B35,0.0125 (inactive),-0.597 (inactive),0.387 (inactive)
B36,1.75,0.0331 (inactive),-0.209 (inactive)
B37,-0.191 (inactive),0.357 (inactive),-1.65 (inactive)
B38,1.26,0.408 (inactive),-0.23 (inactive)
B39,8.56 (active),10.2 (active),8.6 (active)
B40,3.36,2.71,4.45 (active)
B41,3.99 (active),2.87,3.95 (active)
B42,-0.202 (inactive),-0.337 (inactive),-0.568 (inactive)
B43,-0.34 (inactive),-0.366 (inactive),-0.05 (inactive)
B44,5.36 (active),4.72 (active),4.1 (active)
B45,0.568 (inactive),0.619 (inactive),1.19
B46,0.282 (inactive),-1.21 (inactive),-1.26 (inactive)
B47,-0.25 (inactive),-0.94 (inactive),-2.16 (inactive)
